# Data published in the supplement of paper PMC6555819.
# System: PXR homodimer (NR concentration 270 nM)
# Assay: PBM binding z-score (relative to random genomic background probes); higher = stronger binding; sequences stand for … in GC…GCGATTGACAGCGTAGAATGAAGG
# Summary of the method: (§1)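 For binding z-scores, the reference was random background probes on custom Agilent 4×180K protein-binding microarrays. These arrays were incubated 1 h with ligand-free nuclear receptor dimers in PBS pH 7.4, 2% milk, 0.02% Triton X-100, 1 mM DTT, 0.2 mg/mL BSA and 0.4 mg/ml salmon testes DNA. Fluorescence was scanned after antibody detection of each partner (one per run) and regression-normalized.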
row,Sequence,PBM binding z-score
1,CAAACTAGGTAACCGGAAGGTCAAAGTCCGCATG,1.57
2,TCTCGGAGGACACGAGAGGTCAGAGCTCGACATC,0.385
3,AGAATGAGATTATACGTAGATCAGGGAAGAAAGT,0.417
4,CCTAGCAGGCCAATCTGAGTCACTCAAGGCTTGA,-0.519
5,GTACCAAAGTGAATAGGTCGTTGATGAGTAGGCG,-0.196
6,GGTACAGGGTCAAGGCCAGAGTACGCGTATTGAT,0.674
7,ACTTTCGGGTCAACGAGGTTATAGCACGCGTATA,6.97
8,AATACTGGGTCACTAGGCCAGAGTAGGTACGAAT,0.0229
9,AGAACGAGGGCACGCTGAGTGGATAGCAGAGTAG,-0.338
10,GGAACGAGGGCAAGTTGATAGGAGAGTTTGATGG,1.15
11,CCTATTAGTTGACCGTAAGGGCAACCGAAGCTCG,0.939
12,CCTAGCAGGCCAGGGTCACTAAAGCATTTCGCTT,-0.725
13,TCCTATAGGTAATACAGGTGAAAGTCGGCATCTA,-0.159
14,TCTTGTAGATCAGCAGGTTAAAAAAGCTGGCCAA,-0.197
15,CCTAGCAGGCCAGGGTAACTCAAGCATTTCGCTT,-0.762
16,GGAACGAGGGCAAAGTTTATAGCATCTGTCGACG,0.961
17,CCTTACGGGTCACGGACAGGTTATAGCATTTGGA,0.261
18,TCATTTAGGTAAAAGGTGAAAGTCGGTGTGGTAA,0.93
19,CGTCAAAGTTCAACTAACGTAACGTAAAGCACGC,3.33
20,TCTTGTAGTTCAGCAGGTTAAGAAAGCTGGCCAA,0.352

row,Sequence,PBM binding z-score
1,CCAACTAGGTCAAGGTCAAAGTCGGTTTGTGCCA,2.55
2,ACTCGGAGGACAAAGGTCAGAGCTACGCCAGTGA,0.0188
3,TCATATAGTTAAAGGTGAAAGTCGAACGATATGA,-0.26
4,GGAACGAAGGCAAAGTTGATAGCATCTGTCGACG,-0.569
5,ATCTCGAGGTAAAAGTTCAGTGAATCCCGAGGAT,0.878
6,GCTAGTTGGTCCGTAAAAGGTCACACACCGGTCG,1.12
7,CCTACTGGGACAAAGGTCATTGATTCCAATGCTC,2.24
8,CGAACTAGGTCAGAACAGGACAGTGAAGGATGAT,-0.0517
9,TCTAGTTGCTCAAAGGTCACACACTCGAAATGCG,1.24
10,GCTGCTAGGTCAACTGATGGTCAGGTAAAGCTCG,-0.677
11,GGAACGAGGGCAACGTTGATAGCATCTGTCGACG,-0.723
12,CCTACTGGGCCAAGAAGGTCATTGATGCCGATAA,1.54
13,CCGACTGGGGCAGAAAGGTTACCAGACCATCCGG,-0.356
14,AGTCAAGGTTCACTAGGTAACGTAAGATTCAGCT,0.833
15,CGTCCAAGGTCAATGGTAGGTCAGTGAAAGCATT,1.79
16,CTACCAAGGTGCACAAGGTCGTTGATTACTATTC,1.22
17,TCGAGTAGGTTACCAATGGGGCACTCAGCTTTCT,-0.848
18,AGTCAAAGTTCATCTAGGTAAGGTAAGATATGCT,5.75
19,TAGCCTAGGTCATTGGGTCAGTATAGTACGCATC,0.622
20,CGACCTAGGTCAGAACAGGACAGTGAAGGATGAT,-0.195

# System: RARa:RXR (NR concentration 270 nM, RXRa partner concentration 90 nM)
# Assay: as above
# Summary of the method: as §1
row,Sequence,PBM binding z-score
1,CAAACTAGGTAACCGGAAGGTCAAAGTCCGCATG,4.88
2,TCTCGGAGGACACGAGAGGTCAGAGCTCGACATC,3.56
3,AGAATGAGATTATACGTAGATCAGGGAAGAAAGT,-0.447
4,CCTAGCAGGCCAATCTGAGTCACTCAAGGCTTGA,-0.853
5,GTACCAAAGTGAATAGGTCGTTGATGAGTAGGCG,0.176
6,GGTACAGGGTCAAGGCCAGAGTACGCGTATTGAT,4.77
7,ACTTTCGGGTCAACGAGGTTATAGCACGCGTATA,4.91
8,AATACTGGGTCACTAGGCCAGAGTAGGTACGAAT,1.53
9,AGAACGAGGGCACGCTGAGTGGATAGCAGAGTAG,0.776
10,GGAACGAGGGCAAGTTGATAGGAGAGTTTGATGG,0.165
11,CCTATTAGTTGACCGTAAGGGCAACCGAAGCTCG,1.35
12,CCTAGCAGGCCAGGGTCACTAAAGCATTTCGCTT,2.96
13,TCCTATAGGTAATACAGGTGAAAGTCGGCATCTA,0.537
14,TCTTGTAGATCAGCAGGTTAAAAAAGCTGGCCAA,0.613
15,CCTAGCAGGCCAGGGTAACTCAAGCATTTCGCTT,-0.455
16,GGAACGAGGGCAAAGTTTATAGCATCTGTCGACG,1.74
17,CCTTACGGGTCACGGACAGGTTATAGCATTTGGA,6.3
18,TCATTTAGGTAAAAGGTGAAAGTCGGTGTGGTAA,2.74
19,CGTCAAAGTTCAACTAACGTAACGTAAAGCACGC,3.3
20,TCTTGTAGTTCAGCAGGTTAAGAAAGCTGGCCAA,1.18

row,Sequence,PBM binding z-score
1,CCAACTAGGTCAAGGTCAAAGTCGGTTTGTGCCA,5.24
2,ACTCGGAGGACAAAGGTCAGAGCTACGCCAGTGA,5.19
3,TCATATAGTTAAAGGTGAAAGTCGAACGATATGA,1.47
4,GGAACGAAGGCAAAGTTGATAGCATCTGTCGACG,-0.458
5,ATCTCGAGGTAAAAGTTCAGTGAATCCCGAGGAT,2.6
6,GCTAGTTGGTCCGTAAAAGGTCACACACCGGTCG,5.63
7,CCTACTGGGACAAAGGTCATTGATTCCAATGCTC,6.06
8,CGAACTAGGTCAGAACAGGACAGTGAAGGATGAT,0.927
9,TCTAGTTGCTCAAAGGTCACACACTCGAAATGCG,5.48
10,GCTGCTAGGTCAACTGATGGTCAGGTAAAGCTCG,3.15
11,GGAACGAGGGCAACGTTGATAGCATCTGTCGACG,0.65
12,CCTACTGGGCCAAGAAGGTCATTGATGCCGATAA,3.23
13,CCGACTGGGGCAGAAAGGTTACCAGACCATCCGG,1.47
14,AGTCAAGGTTCACTAGGTAACGTAAGATTCAGCT,1.9
15,CGTCCAAGGTCAATGGTAGGTCAGTGAAAGCATT,5.88
16,CTACCAAGGTGCACAAGGTCGTTGATTACTATTC,1.87
17,TCGAGTAGGTTACCAATGGGGCACTCAGCTTTCT,0.158
18,AGTCAAAGTTCATCTAGGTAAGGTAAGATATGCT,3.9
19,TAGCCTAGGTCATTGGGTCAGTATAGTACGCATC,3.67
20,CGACCTAGGTCAGAACAGGACAGTGAAGGATGAT,0.948
